The values that follow come from the supplement of paper PMC10338343.

± gives the standard deviation. The full ranking holds about 6,600 sequences; the median of “pre-steady-state target cleavage rate” is about 0.07, and the highest 2% start at about 0.72. For the sample, the highest values were picked, then their nearest neighbours and some sequences at random.

This assay deals with MIWI (PIWIL1) piRISC loaded with Kctd7 piRNA (30 nt). In words: pre-steady-state target cleavage rate (min^-1); MIWI and MILI are mouse PIWI proteins and EfPiwi is from a freshwater sponge; tags in brackets are library labels; higher = faster piRNA-guided slicing of the target. Particulars: guide: Kctd7 piRNA 5'p-UGUUAAUCUCUCAGAGAAGGUGACAGUGAU; auxiliary factor: 500 nM mouse GTSF1. Here is the method:
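Cleave-'n-Seq: a library of target RNAs (target site embedded in constant flanks, ACAGCATTCCGCGTTAGTGATATCCG... 5' flank; DNA-blocked outside the site) at 0.1 nM was incubated with 1 nM active mouse MILI or MIWI piRISC (synthetic 5'-monophosphorylated piRNA guide) with or without 500 nM mouse GTSF1 at 33 °C for 1 min to 16 h. Uncleaved targets were sequenced and normalised to non-target controls, and the pooled three trials were fitted to a burst-and-steady-state model to give the pre-steady-state cleavage rate (min^-1; k3 is constrained to at most 1e-4). Sequence is the target site only; target names encode pairing extent (gX:gY) and contiguous / 1-mismatch / 2-mismatch / bulge geometry. Fits with R² ≤ 0 are excluded.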
As for UAGUGACAGACCUUCUCUGAGACAUUAACA, the “pre-steady-state target cleavage rate” value was determined as 0.039 ± 0.0076.
In the case of AACACUGUCACCAUCUCUGAGAGAUUAACA, the “pre-steady-state target cleavage rate” value was 0.77 ± 0.035.
Regarding UUCUGAGUCACCUUCUCUGAGAGAUUAACA, the “pre-steady-state target cleavage rate” value is 0.657 ± 0.059.
Next, UAGUGACUCACGAUCUCUGAGAGAUUAACA: 0.00958 ± 0.0018; UAGACUGUCAGCUUCUCUGAGAGAUUAACA: 0.753 ± 0.05; UAGUCUGUCACCUUUUCUGAGAGAUUAACA: 0.542 ± 0.029.
The value for UAGUGACAGACCUUCUCUGAGAUAUUAACA was 0.0437 ± 0.011.
Consider UUCACUGUCACCUUCUCUGUGAGAUUUACA, for which the “pre-steady-state target cleavage rate” value turned out to be 0.158 ± 0.027.
On to UUCACUGUCACCUCCUCUGAGAGAUUAACA, for which the “pre-steady-state target cleavage rate” value was 0.639 ± 0.021.
UAGACUGUCUCCUUCUCUGAGAGAUUAACA: the “pre-steady-state target cleavage rate” value stood at 0.662 ± 0.04.
Regarding UAGUGACACACCUUCUCUGAGUGAAUAACA, the “pre-steady-state target cleavage rate” value came out at 0.00377 ± 0.0036.
UAGUGACAGUCCUUCUCUGAGAGAUAAUCA: the “pre-steady-state target cleavage rate” value amounted to 0.00284 ± 0.0022.
As to UAGACUGUCACCUUUUCUGAGAGAUUAACA, the “pre-steady-state target cleavage rate” value was determined as 0.732 ± 0.034.
As for UAGUGACAGUGUUUCUCUGAGAGAUUAACA, the “pre-steady-state target cleavage rate” value came to 0.00493 ± 0.0019.
Take AUCUCUGUCACCUUCUCUCAGAGAUUAACA: the “pre-steady-state target cleavage rate” value amounted to 0.105 ± 0.0088.
Regarding UACACUCAGACCUUCUCUGAGAGAUUAAGA, the “pre-steady-state target cleavage rate” value was 0.0222 ± 0.0091.
UUCACUAGUCACCUUCUCUGAGAGAUUAACA: the “pre-steady-state target cleavage rate” value amounted to 0.708 ± 0.032.
Next, UACGACUGUCACCUUCUCUGAGAGAUUAACA: 0.746 ± 0.07; UUCACUGUCACCUUCUCUCUCAGAUUAACA: 0.00363 ± 0.0035.
Consider UAGUGAGACACCUUCUCUGAGAGAUUAAGA, for which the “pre-steady-state target cleavage rate” value was 0.0909 ± 0.019.
Turning to UUCACUGCCACCUUCUCUGAGAGAUUAACA, the “pre-steady-state target cleavage rate” value came out at 0.611 ± 0.023.
For the sequence UUCACUGUCACCUUCUCUGAGAGAAAUACA, the “pre-steady-state target cleavage rate” value is 0.179 ± 0.038.
With UACACUGUCACACUUCUCUGAGAGAUUAACA, the “pre-steady-state target cleavage rate” value was 0.544 ± 0.023.
Regarding UUCACUGUUACCUUCUCUGAGAGAUUAACA, the “pre-steady-state target cleavage rate” value came out at 0.342 ± 0.032.
Next, UACUCUGUCACCUUCUCUGAGAGAUUUUGA: 0.0843 ± 0.017; UAGUGACAGUGCCUUCUCUGAGAGAUUAACA: 0.356 ± 0.034.
Next, AUACACUGUCACCUUCUCUGAGAGAUUAACA: 0.752 ± 0.05.
The value for AUCACUGUCACCUUCACUGAGAGAUUUUGA was 0.339 ± 0.082; that for UACACUCUCACCUUCUCUGAGAGAUUAACA was 0.444 ± 0.031; that for UUGAGUGUCACCUUCUCUGAGAGAUUAACA was 0.763 ± 0.034.
On to UAGUGACAGACCUUCUCUGAGAGAUAUACA, for which the “pre-steady-state target cleavage rate” value amounted to 0.0324 ± 0.0083.
The value for UAGUCUGUCACCUCUCUCUGAGAGAUUAACA was 0.481 ± 0.032.
The value for UAGUGACAGACCUUCACUGAGAGAUAAACA was 0.0224 ± 0.007; that for UUCACUGUCACCUUCUCUGAGAGAAUUAACA was 0.641 ± 0.098; that for AUCACUGUCAGCUUCUCUGUGAGAUUAACA was 0.237 ± 0.013.
The value for UUCACCGUCACCUUCUCUGAGAGAUUAACA was 0.698 ± 0.03.
Take AUCACUCUCACCUUCUCUGAGAGAUUAUGA: the “pre-steady-state target cleavage rate” value was found to be 0.049 ± 0.018.
Next, UUCUCUGUCACCUUCUCUGAGAGUUUAACA: 0.517 ± 0.07.
With UAGUCUGUCACCUUCGCUGAGAGAUUAACA, the “pre-steady-state target cleavage rate” value was 0.416 ± 0.035.
With AUCAGACUCACCUUCUCUGAGAGAUUAACA, the “pre-steady-state target cleavage rate” value was 0.726 ± 0.045.
As for UAGACUGUCACCUUCUCUGAGAGAUAAUGA, the “pre-steady-state target cleavage rate” value came to 0.00696 ± 0.0033.
Next, UACACUCUCACCAUCUCUGAGAGAUUAACA: 0.406 ± 0.028; AUCACUGUACCUUCUCUGAGAGAUUAACA: 0.769 ± 0.051; AUCACUGUCACCUUCUCUGAGAAUUAACA: 0.366 ± 0.11.
For the sequence AAGACUGUCACCUUCUCUGAGAGAUUAAGA, the “pre-steady-state target cleavage rate” value came to 0.238 ± 0.037.
For AUCACUGUCACCUCCUCUGAGAGAUUAACA, the “pre-steady-state target cleavage rate” value is 0.802 ± 0.033.
Next, AUGACUGUCACGUUCUCUGAGAGAUUAACA: 0.755 ± 0.054; UAGACACUCACCUUCUCUGAGAGAUUAUGA: 0.141 ± 0.031; UAGACUGUCACCUCCUCUGAGAGAUUAACA: 0.744 ± 0.035.
UUCACUGUCACCUUUUCUGAGAGAUUAACA: the “pre-steady-state target cleavage rate” value came to 0.679 ± 0.028.
In the case of UAGUGUGUCACCUUCUCUGAGACAUUUACA, the “pre-steady-state target cleavage rate” value worked out at 0.028 ± 0.0097.
Next, UAGUGACAGUCCUUCUCAGAGAGUUUAACA: 0.0044 ± 0.0027; UUCACUGUACACCUUCUCUGAGAGAUUAACA: 0.655 ± 0.033; UAGUGACACACCAUCUCUGAGAGAAUAACA: 0.0218 ± 0.0057.
For UUCACUGUCACCUUCUCUCAGAGAUUUACA, the “pre-steady-state target cleavage rate” value turned out to be 0.0958 ± 0.015.
The value for UUCACUGUCACCUUGUCUGAGAGAUUUACA was 0.671 ± 0.12; that for UAGUCUGUCACCUUCUCUGAGAGAUUAGACA was 0.138 ± 0.041.
Next, UACACUGUCACCUCUCUCUGAGAGAUUAACA: 0.425 ± 0.029; AUGACUGUCACCAUCUCUGAGAGAUUAACA: 0.817 ± 0.06.
For UACACUGUCACCUUGUCUGAGAGUUUAACA, the “pre-steady-state target cleavage rate” value was 0.442 ± 0.11.
The value for UAGUGACACACCUUCUCUGAUAGAUUAACA was 0.714 ± 0.054; that for UAGACUGUCAUCCUUCUCUGAGAGAUUAACA was 0.262 ± 0.023; that for UUUCACUGUCACCUUCUCUGAGAGAUUAACA was 0.415 ± 0.04.
Next, UAGACUGUCAGCUUCUCUGAGAGUUUAACA: 0.0686 ± 0.011.
Regarding UUCACUGUCACCUUCUCUGAGGGAUUAACA, the “pre-steady-state target cleavage rate” value is 0.51 ± 0.024.
Next, AUCUCUGUCACCUACUCUGAGAGAUUAACA: 0.627 ± 0.042; UAGUGACUGACCUUCUCUGAGAGAUUAUGA: 0.00985 ± 0.0048; UUCACUGUCACCAUCUCUGUGAGAUUAACA: 0.215 ± 0.015.
For the sequence UUCACUCACACCUUCUCUGAGAGAUUAAGA, the “pre-steady-state target cleavage rate” value is 0.0618 ± 0.011.
With UAGACUGUCAUCUUCUCUGAGAGAUUAACA, the “pre-steady-state target cleavage rate” value stood at 0.848 ± 0.051.
Next, UACUCUGUCACCAUCUCUGAGAGAUUAACA: 0.69 ± 0.036; UAGUGACACACCUUCACUGAGAGAUAAACA: 0.112 ± 0.022.
Next, AACACUGUCACCUUCUCUGAGAGAUUAACA: 0.746 ± 0.03; UAGACUGUGCACCUUCUCUGAGAGAUUAACA: 0.651 ± 0.048.
